Source: the supplement of paper PMC6555819

Columns and labels:
Assay in all cases: PBM binding z-score (relative to random genomic background probes); higher = stronger binding; sequences stand for … in GC…GCGATTGACAGCGTAGAATGAAGG
[1] = system: RARb homodimer (NR concentration 270 nM)
Outline: (§1)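 Ligand-free nuclear receptor dimers were applied to custom Agilent 4×180K protein-binding microarrays whose double-stranded probes carried direct-repeat seeds, single-nucleotide variants, half-site ablations and random human genomic background sequences in 34-nt variable regions. Incubation lasted 1 h. Binding z-scores were computed against the random background probes from regression-normalized fluorescence.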

[2] = system: RARg:RXRa (NR concentration 270 nM, RXRa partner concentration 90 nM)
Outline: as §1

[3] = system: RARg homodimer (NR concentration 270 nM)
Outline: as §1

[4] = system: RXRa DBDmut IVT, anti-RXR (DBD mutation: RXRa K156A/R161A, NR concentration 90 nM)
Outline: as §1

[5] = system: RXRa homodimer (NR concentration 180 nM)
Outline: as §1

[6] = system: THRa:RXRa (NR concentration 90 nM, RXRa partner concentration 90 nM)
Outline: as §1

[7] = system: THRa homodimer (NR concentration 90 nM)
Outline: as §1

[8] = system: VDR homodimer (NR concentration 270 nM)
Outline: as §1

Row | Sequence | PBM binding z-score [1] | PBM binding z-score [2] | PBM binding z-score [3] | PBM binding z-score [4] | PBM binding z-score [5] | PBM binding z-score [6] | PBM binding z-score [7] | PBM binding z-score [8]
1 | ACAGACAGGTGAGTGAAGGTACCTCAGCTGGACG | -0.44 | -0.0299 | 0.22 | -0.86 | -0.0741 | 0.291 | -0.575 | -0.908
2 | ACTATTAGCTGACTTAGGGCAACCGATACGACGC | 0.665 | 0.504 | 0.628 | 0.619 | 0.197 | 0.454 | 0.576 | -0.00444
3 | TCAGACAGGTGATGGTAACTCAGGTACGCAGTCG | 0.401 | 0.447 | 0.147 | 0.843 | 0.688 | 0.659 | 0.545 | 0.532
4 | ATCTCTAGGTAAAAGTTCTGTGAATCCCGAGGAT | -0.265 | 0.293 | 0.308 | -0.0693 | 0.153 | 0.234 | 0.364 | 0.467
5 | CGTGCAAGGTCAATGCTAGGTCAGTGAAAGCATT | 4.95 | 7.96 | 7.27 | 3.39 | 5.44 | 4.64 | 2.44 | 2.89
6 | GCTCGGAGGACAGGGTCAGAGCTTTGTCCGTAGA | 2.28 | 2.42 | 2.37 | 0.265 | 2.69 | 2.4 | 0.321 | 0.212
7 | GCTGCTAGGTCAACTGATGGGCAGCTAAAGCTCG | 3 | 4.73 | 5.5 | 1.45 | 2.89 | 2.68 | 0.684 | -0.378
8 | TCTAGTAGGTTAGGGGCATTCAGAATGGCGTCGA | 1.31 | 0.656 | 0.586 | 1.42 | 0.98 | 1.03 | 0.797 | 1.39
9 | AGAATGAGGTTAGACGTAGATCAGGGAAGAAAGT | 0.932 | 0.987 | 0.859 | 0.209 | 1.17 | 1.55 | 0.554 | 0.591
10 | CCGACTGGGGTATAAGGTTACCATAAGCCAGCCC | 0.893 | 0.542 | 0.421 | -0.174 | 1.11 | 2.02 | 1.21 | -0.0356
11 | TAACCTAGGTCAGATCGGGCCAGTATACGCTATA | 2.52 | 3.36 | 3.68 | 0.17 | 1.94 | 4.19 | 0.384 | 0.367
12 | CCTAGGAGGACAGAAGGTCAGAGCTGTCCGCTTT | 3.34 | 3.28 | 2.78 | 0.179 | 1.84 | 2.25 | -0.21 | -0.00238
13 | ACTATTAGTTGAGACGAGGGCAATCGATAGGTTG | 0.955 | 0.898 | 0.973 | 0.801 | 0.517 | 2.22 | -0.15 | 1.06
14 | ATCGAAAGGTTGAAGGTGAGTATACCCACCCGAA | 0.919 | 1.45 | 1.24 | -0.0221 | 2.38 | 0.997 | -0.184 | 0.162
15 | TCTTGTAGATCAATAGAGGCTAAGAAAGTGCGCT | -0.029 | 0.139 | -0.0605 | 0.703 | 0.213 | 0.676 | -0.939 | -0.123
16 | TCTTGTAGATCAAGCAAGTTAAGAAAGCCTGAGT | -0.703 | -0.21 | -0.386 | 0.582 | -0.066 | 0.341 | -0.759 | -0.186
17 | GCTTACGGGTCAAAGGTTATCGCATGAATAGAAT | 3.45 | 7.02 | 5.01 | 2.6 | 9.64 | 3.98 | 0.155 | 1.59
18 | ACTTACGGGTCAACGAGGTTCTAGCACGCGTATA | 3.24 | 5.08 | 4.31 | 2.18 | 5.1 | 3.34 | 0.629 | 2.01
19 | TCTATTAGTTGATTGGGGCAACCGAAACAGCGGA | 0.682 | 0.564 | 0.336 | 1.34 | 0.882 | 0.545 | 0.527 | 0.77
20 | CAACCTAGGTCACAGAGGTCAAAGTCCGTGCGTA | 5.82 | 7.61 | 7.92 | 3.68 | 8.52 | 4.55 | 3.1 | 7.57
21 | CCTAGTTGGCCAGGAGGTCACACACCGGATATGA | 4.01 | 4.27 | 3.43 | 0.6 | 4.51 | 3.54 | 2.38 | 2.16
22 | CCTGCTAGGTCAATGGTCAGCCAAAGCAGCTCGC | 3.05 | 3.38 | 4.35 | 1.48 | 2.23 | 2.06 | 0.619 | -0.16
23 | ATCGGAAGGTCGACGAGGTGAGTATACACCGTTT | 1.95 | 2.32 | 2.65 | 0.311 | 2.37 | 3.04 | 0.579 | 0.813
24 | AGTCAAAGTTCATTAGGTAACGTAAGATTCAGCT | 3.87 | 5.26 | 5.92 | 4.97 | 4.52 | 2.59 | 0.801 | 5.43
25 | CGTCCAGGGTCAAGGTCAGTGAAAGAGACTCGAA | 4.96 | 6.51 | 6.69 | 2.77 | 6.61 | 4.19 | 2.79 | 2.98
26 | GATAGAGGGTCAAGGCCAGAGTACGCGTATTGAT | 3.47 | 4.81 | 4.67 | 1.49 | 4.38 | 2.65 | 0.388 | 1.59
27 | ATCGAAAGGTCGAAGGTGATTATACCCACCCGAA | 2.14 | 4.11 | 3.87 | 0.956 | 4.77 | 1.97 | 0.193 | 0.477
28 | TAGCCTAGGTCAGATCGGGCCAGTAAACGCTATA | 1.72 | 2.66 | 3.21 | -0.396 | 1.32 | 3.89 | -0.219 | -0.568
